Test results reported in PubChem BioAssay (NCATS).
Where “and” joins values, the source holds several entries; their conditions need not be identical. Equal values may be shown once. Records with an inconclusive call do not appear. Calls of active or inactive are those of the source. The call rests on the fitted dose curve; in most records, active means well fitted curve in the direction sought with a large enough effect; inconclusive means small, poorly fitted or top-dose-only effect, or another doubt; inactive means no such curve, though single readings can be large; an effect the other way counts as inactive or inconclusive.

Columns and labels:
[1] = test system: KB-3-1; test: Cytotoxic Profiling of Annotated Libraries Using Quantitative High-Throughput Screening (AID 1296008); details: Five cell lines viability, CellTiter-Glo ATP luminescence, 48-72 h; max response: active compounds read low; further: nearly all actives have a fitted effect of over 60% in size; on max response: on the % scale 0 is the no-effect control and ±100 the full control effect
Method in brief: (§1)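 Cells exposed to compounds for 48 or 72 hr at 37 degrees Celsius. Viability read as ATP-coupled luminescence with CellTiter-Glo after 10 min at room temperature.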

[2] = test system: NIH3T3; test: as above; details: Five cell lines viability, CellTiter-Glo ATP luminescence, 48-72 h; max response: active compounds read low
Method in brief: as §1

[3] = test system: NIH3T3; test: qHTS assay to identify novel small-molecules to repurpose for Merkel cell carcinoma treatment (AID 1296009); details: MCC and control cell lines, CellTiter-Glo viability, 72 h; at 44.8 µM (top of the series) unless noted; further: nearly all actives have a fitted effect of over 60% in size
Method in brief: (§2)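 Dose-response viability screen; 72 hr exposure at 37 degree celsius; CellTiter-Glo added, 10 min room temperature, luminescence read; RLUs scaled between no-cell and DMSO wells.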

[4] = test system: C33A; test: Primary qHTS to identify gynecologic anti-cancer compounds using libraries of approved drugs and bioactive compounds (AID 1345084); details: Gynecologic cancer cell panel viability, ATPlite luminescence, 48 h; series mostly up to 57.5 µM; further: nearly all actives have a fitted effect of over 55% in size
Method in brief: (§3)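 Cells, 1,000 per well, were allowed to settle for 16 h at 37 C before compound addition. Five concentrations were tested for 48 h, and viability was read by ATPlite luminescence after 15 min at room temperature.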

[5] = test system: CAOV3; test: as above; details: Gynecologic cancer cell panel viability, ATPlite luminescence, 48 h; series mostly up to 57.5 µM
Method in brief: as §3

[6] = test system: CASKI; test: as above; details: Gynecologic cancer cell panel viability, ATPlite luminescence, 48 h; series mostly up to 57.5 µM
Method in brief: as §3

[7] = test system: Es-2; test: as above; details: Gynecologic cancer cell panel viability, ATPlite luminescence, 48 h; series mostly up to 57.5 µM
Method in brief: as §3

[8] = test system: HeLa; test: as above; details: Gynecologic cancer cell panel viability, ATPlite luminescence, 48 h; series mostly up to 57.5 µM
Method in brief: as §3

[9] = test system: Hek293T; test: as above; details: Gynecologic cancer cell panel viability, ATPlite luminescence, 48 h, control line for the selectivity index; series mostly up to 57.5 µM
Method in brief: as §3

[10] = test system: JEG-3; test: as above; details: Gynecologic cancer cell panel viability, ATPlite luminescence, 48 h; series mostly up to 57.5 µM
Method in brief: as §3

[11] = test system: OV90; test: as above; details: Gynecologic cancer cell panel viability, ATPlite luminescence, 48 h; series mostly up to 57.5 µM
Method in brief: as §3

[12] = test system: MCC-13; test: qHTS assay to identify novel small-molecules to repurpose for Merkel cell carcinoma treatment (AID 1296009); details: MCC and control cell lines, CellTiter-Glo viability, 72 h; further: nearly all actives have a fitted effect of over 60% in size
Method in brief: as §2

[13] = test system: MCC-26; test: as above; details: MCC and control cell lines, CellTiter-Glo viability, 72 h
Method in brief: as §2

[14] = test system: MKL-1; test: as above; details: MCC and control cell lines, CellTiter-Glo viability, 72 h
Method in brief: as §2

[15] = test system: MKL-2; test: as above; details: MCC and control cell lines, CellTiter-Glo viability, 72 h
Method in brief: as §2

[16] = test system: UISO; test: as above; details: MCC and control cell lines, CellTiter-Glo viability, 72 h
Method in brief: as §2

[17] = test system: WaGa; test: as above; details: MCC and control cell lines, CellTiter-Glo viability, 72 h
Method in brief: as §2

[18] = test system: HEK293T; test: as above; details: MCC and control cell lines, CellTiter-Glo viability, 72 h; at 44.8 µM (top of the series) unless noted
Method in brief: as §2
Potency means the concentration at half of the fitted maximal effect.

CO[C@H]1[C@H](O)[C@H](O[C@H]2CC[C@]3(C)C4CC[C@]5(C)[C@H](C6=CC(=O)OC6)CC[C@]5(O)C4CC[C@@H]3C2)O[C@@H](C)[C@@H]1O (stereo partly drawn)
inactive: outcome [2] | outcome [3] inactive [at 17.4 µM]
active: Potency [1] 0.0893 µM | Potency [4] 0.0891 µM | Potency [5] 0.126 µM | Potency [6] 0.224 µM | Potency [7] 0.0794 µM | Potency [8] 0.0891 µM | Potency [9] 0.0891 µM | Potency [10] 0.178 µM | Potency [11] 0.282 µM

COC1CC(OC2CCC3(C)C(CCC4C3CCC3(C)C(C5=CC(=O)OC5)C(OC(C)=O)CC43O)C2)OC(C)C1OC1OC(CO)C(O)C(O)C1O (stereo not drawn)
active: Potency [1] 1.09 µM | Potency [4] 3.16 µM | Potency [8] 2.82 µM | Potency [9] 3.16 µM
inactive: outcome [2] | outcome [3] inactive [at 17.4 µM]

CCN1C[C@]2(COC(=O)c3ccccc3N3C(=O)C[C@H](C)C3=O)CC[C@H](OC)[C@@]34[C@@H]5C[C@H]6[C@H](OC)[C@@H]5[C@](O)(C[C@@H]6OC)[C@](O)([C@@H](OC)[C@H]23)[C@@H]14
inactive: outcome [1] | outcome [2] | outcome [3] | Potency [4] | Potency [5] | Potency [6] | Potency [7] | Potency [8] | Potency [9] | Potency [10] | Potency [11]

C=C[C@H]1CN2CC[C@H]1C[C@@H]2[C@@H](O)c1ccnc2ccccc12
inactive: max response [1] 5.41% and -18.8% | max response [2] -3.21% | Potency [4] | Potency [5] | Potency [6] | Potency [7] | Potency [8] | Potency [9] | Potency [10] | Potency [11]

COC1C(O)C(C)OC(OC2C(CO)O[C@@H](O[C@@H]3CC4CCC5C(CC[C@]6(C)[C@@H](C7=CC(=O)OC7)CC[C@]56O)[C@@]4(C)[C@H](O)C3)C(O)C2O)C1O (stereo partly drawn)
active: Potency [1] 0.862 µM | Potency [4] 0.794 µM | Potency [6] 2.51 µM | Potency [7] 2.82 µM | Potency [8] 2.82 µM | Potency [9] 2.82 µM | Potency [11] 4.47 µM
inactive: outcome [2] | outcome [3] inactive [at 17.4 µM]

Clc1ccc(N2C[C@H]3CC[C@@H](C2)N3)nn1
inactive: max response [1] 2.38% | outcome [2] | outcome [3] | Potency [4] | Potency [6] | Potency [7] | Potency [8] | Potency [9] | Potency [10] | Potency [11]

C[CH2][Hg][S]c1ccccc1C(=O)O
active: Potency [1] 7.31 µM | Potency [12] 15 µM | Potency [13] 15 µM | Potency [14] 2.99 µM | Potency [15] 0.944 µM | Potency [16] 2.99 µM | Potency [17] 2.66 µM

C[C@]12CC[C@@H](O)C[C@H]1CC[C@@H]1[C@@H]2CC[C@]2(C)C(=O)CC[C@@H]12
inactive: outcome [1] | outcome [2] | outcome [3] | Potency [4] | Potency [5] | Potency [6] | Potency [7] | Potency [8] | Potency [9] | Potency [10] | Potency [11]

CN1C(=O)c2ccccc2NC(=O)C1Cc1ccccc1 (stereo not drawn)
inactive: max response [1] 3.82% | max response [2] -1.81% | outcome [18] | Potency [4] | Potency [5] | Potency [6] | Potency [7] | Potency [8] | Potency [9] | Potency [10] | Potency [11]

CC1=C2C[C@H]3[C@@H](CC=C4C[C@@H](O)CC[C@@]43C)[C@@H]2CC[C@]12O[C@@H]1C[C@H](C)CN[C@H]1[C@H]2C
inactive: max response [1] 1.29% | outcome [2] | outcome [18] | outcome [3] | Potency [4] | Potency [5] | Potency [6] | Potency [7] | Potency [8] | Potency [9] | Potency [10] | Potency [11]

COC(=O)N1CCN(C(=O)Cc2ccc(Cl)c(Cl)c2)[C@@H](CN2CCCC2)C1
inactive: max response [1] -3.66% | outcome [2] | outcome [3] | Potency [4] | Potency [6] | Potency [7] | Potency [8] | Potency [9] | Potency [10] | Potency [11]

C=C(C)[C@H]1O[C@H]2CC[C@@]3(C)[C@@](O)(CC[C@H]4[C@@H]5OC(C)(C)[C@H]6C[C@@H]7C(=C)Cc8c(Cl)cc9[nH]c(c5c9c8[C@@]76O)[C@@]43C)[C@]23O[C@@H]3[C@H]1O
inactive: outcome [1] | max response [2] -2.87% | outcome [18] inactive [at 17.4 µM] | Potency [4] | Potency [6] | Potency [7] | Potency [8] | Potency [9] | Potency [10] | Potency [11]

CC(N)Cc1c[nH]c2ccccc12 (stereo not drawn)
inactive: outcome [1] | outcome [2] | outcome [18] | outcome [3] | Potency [4] | Potency [5] | Potency [6] | Potency [7] | Potency [8] | Potency [9] | Potency [10] | Potency [11]

C=C[C@H]1[C@H](O[C@@H]2O[C@H](CO)[C@@H](O)[C@H](O)[C@H]2O)OC=C2C(=O)OCC[C@H]21
inactive: outcome [1] | outcome [2] | outcome [18] | outcome [3] | Potency [4] | Potency [5] | Potency [6] | Potency [7] | Potency [8] | Potency [9] | Potency [10] | Potency [11]

CC(=O)OC1CC(O)C2(C)C(CC(OC(C)=O)C3(C)C2CCC2(C)C(c4ccoc4)C(=O)C4OC423)C1(C)C (stereo not drawn)
inactive: max response [1] 8.18% | max response [2] -1.6% | outcome [18] inactive [at 17.4 µM] | Potency [4] | Potency [5] | Potency [6] | Potency [7] | Potency [8] | Potency [9] | Potency [10] | Potency [11]
